Assay [1] can be described thus: small molecules captured by biotinylated probe aFSTL3 – biochemical, small-molecule microarray, fluorescence 635/667, stem cell growth factor project, primary screen (AID 1064).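 Further: measures binding of the biotinylated anti-FSTL3 antibody to printed compounds.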 The settings on record: higher = more signal.
Assay [2] can be described thus: binders from COS7 lysate, DM2A8 probe, primary screen, torsin A project, cell lysate, small-molecule microarray, fluorescence 635/667 (AID 1065). The following applies: higher = more signal, COS7 lysate expressing mutant human TOR1A.
Assay [3] can be described thus: small molecules captured by biotinylated probe aFGF2 – biochemical, small-molecule microarray, fluorescence 635/667, stem cell growth factor project, primary screen (AID 1067).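 Further: measures binding of biotinylated aFGF2 protein to printed compounds on slides; z-score merges feature fluorescence and signal-to-noise across triplicate slides.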 The settings on record: higher = more signal.
Assay [4] is described as follows: small molecules captured by biotinylated probe aFGF10 – biochemical, small-molecule microarray, fluorescence 635/667, stem cell growth factor project, primary screen (AID 1071).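 Further: score merges 667 nm spot intensity and signal to noise from triplicate slides.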 The settings on record: higher = more signal.
Assay [5] deals with Neurogenic locus notch homolog protein 2 (Homo sapiens) (UniProt Q04721). In words: small molecules binding Notch2 protein – biochemical, small-molecule microarray, 635 nm fluorescence, stem cell growth factors, primary screen (AID 1073). The following applies: higher = more signal.
For assay [6], the target named is Pro-neuregulin-1, membrane-bound isoform (Homo sapiens) (UniProt Q02297). As to the kind of experiment: small molecules binding neuregulin-1 protein – biochemical, small-molecule microarray, fluorescence 635/667, psychiatric disease protein project, primary screen (AID 1075).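 Further: score combines 667 nm spot fluorescence with signal to noise.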 The following applies: NRG1 binding, 635 nm fluorescence, higher = more signal.
The subject of assay [7] is Neuregulin-1 EGF-like domain. As to the kind of experiment: small molecules binding NRG1 EGF domain – biochemical, small-molecule microarray, 635 nm fluorescence, primary screen (AID 1081).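 Further: binding of the protein to compounds printed on small-molecule microarray slides.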 The settings on record: higher = more signal.
A short description of assay [8]: FRG1 expression reporter modulators in myotubes – cell-based, C2C12 myotubes, firefly/Renilla luciferase, luminescence, FRG1 inhibition for FSHD, primary screen (AID 1084). The settings on record: FRG1 promoter luciferase, higher = more signal, called active from +8 up or from −8 down.
Assay [9] in a line: small molecules captured by biotinylated probe aFST – biochemical, small-molecule microarray, fluorescence 635/667, stem cell growth factor project, primary screen (AID 1086).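 Further: score merges 667 nm fluorescence with signal-to-noise of each printed compound spot.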 The following applies: higher = more signal.
The nature of assay [10]: binders of probe aHhip on microarray, primary screen, stem cell growth factor project, biochemical, small-molecule microarray, fluorescence 635/667 (AID 1087).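 Further: score merges spot fluorescence at 667nm with spot signal to noise ratio.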 The settings on record: higher = more signal.
The subject of assay [11] is PRMT1 (protein arginine N-methyltransferase 1). In words: small molecules binding arginine methyltransferase PRMT1 – biochemical, small-molecule microarray, 635 nm fluorescence, primary screen (AID 1088).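 Further: binding of Prmt1 protein to compounds spotted on small-molecule microarray slides.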 The settings on record: higher = more signal.
Assay [12] in a line: growth effects on S. cerevisiae YJM789 – YJM789 clinical isolate, OD600, 24 h, basal, primary screen (AID 1089).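 Further: growth of clinical yeast isolate S. cerevisiae YJM 789 seeded 1000 cells per well; test concentration not given here.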 The following applies: higher = more signal, called active from +8 up or from −8 down.
The nature of assay [13]: S. pombe growth modifiers, basal conditions – strain 972, OD600, 24 h, no modulator, primary screen (AID 1090).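 Further: basal condition with compound alone and no growth modifier present; test concentration not given here.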 The following applies: S. pombe 972 growth, higher = more signal, called active from +8 up or from −8 down.
A short description of assay [14]: budding yeast growth modifiers under rapamycin – strain BY4716, OD600, 96 h, primary screen (AID 1091). Further: test concentration not given here. The settings on record: S. cerevisiae BY4716 + rapamycin, higher = more signal, called active from +8 up or from −8 down.
The target in assay [15] is Torsin-1A-interacting protein 2 (Homo sapiens) (UniProt Q8NFQ8). In words: small molecules binding lysate-expressed LULL1 – cell lysate, human LULL1 lysate, 635/667 nm fluorescence, primary screen (AID 1092).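 Further: probe is lysate of COS7 cells overexpressing human LULL1; score merges per-feature 667 nm fluorescence with signal-to-noise.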 The settings on record: small-molecule microarray, hLULL1 lysate binding, 635 nm fluorescence; higher = more signal.
Assay [16] is described as follows: optical density change of DRC41 E. coli – strain DRC41, OD650, 24 h, E. coli filamentation project, primary screen (AID 1093).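 Further: MC1000 strain lacking acrAB efflux and sulA so SOS filamentation is blocked; test concentration not given here.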 The following applies: E. coli DRC41 growth, higher = more signal, called active from +8 up or from −8 down.
Assay [17] is described as follows: probe aLefty2 binding to arrayed compounds – biochemical, biotinylated probe, 635/667 nm fluorescence, primary screen (AID 1094).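 Further: score merges spot fluorescence near 667 nm with spot signal-to-noise ratio.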 The following applies: small-molecule microarray, higher = more signal.
Assay [18] concerns Noggin (protein binding on small-molecule microarray). In words: small molecules binding Noggin protein – biochemical, 635/667 nm fluorescence, primary screen (AID 1095).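 Further: score merges 667 nm feature fluorescence with signal to noise over triplicate slides.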 The settings on record: 635 nm fluorescence, higher = more signal.
The target of assay [19] is Neurogenic locus notch homolog protein 3 (Homo sapiens) (UniProt Q9UM47). As to the kind of experiment: small molecules binding NOTCH3 protein – biochemical, 635/667 nm fluorescence, primary screen (AID 1096). The settings on record: small-molecule microarray, 635 nm fluorescence, higher = more signal.
Assay [20] is described as follows: probe aEGFR binding to arrayed compounds – biochemical, biotinylated probe, 635/667 nm fluorescence, primary screen (AID 1097).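 Further: probe is a biotinylated anti-EGFR antibody binding compounds printed on slides; score combines fluorescence near 667 nm and signal to noise of each spot.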 The settings on record: small-molecule microarray, higher = more signal.

Data on 5 compounds can be found in PubChem BioAssay.

SMILES strings stand for the structures. Calls of active or inactive are those of the source.

Chain of Pro-neuregulin-1, membrane-bound isoform (Homo sapiens) (Q02297 whole entry, looked up, the tested form may be a part, canonical isoform): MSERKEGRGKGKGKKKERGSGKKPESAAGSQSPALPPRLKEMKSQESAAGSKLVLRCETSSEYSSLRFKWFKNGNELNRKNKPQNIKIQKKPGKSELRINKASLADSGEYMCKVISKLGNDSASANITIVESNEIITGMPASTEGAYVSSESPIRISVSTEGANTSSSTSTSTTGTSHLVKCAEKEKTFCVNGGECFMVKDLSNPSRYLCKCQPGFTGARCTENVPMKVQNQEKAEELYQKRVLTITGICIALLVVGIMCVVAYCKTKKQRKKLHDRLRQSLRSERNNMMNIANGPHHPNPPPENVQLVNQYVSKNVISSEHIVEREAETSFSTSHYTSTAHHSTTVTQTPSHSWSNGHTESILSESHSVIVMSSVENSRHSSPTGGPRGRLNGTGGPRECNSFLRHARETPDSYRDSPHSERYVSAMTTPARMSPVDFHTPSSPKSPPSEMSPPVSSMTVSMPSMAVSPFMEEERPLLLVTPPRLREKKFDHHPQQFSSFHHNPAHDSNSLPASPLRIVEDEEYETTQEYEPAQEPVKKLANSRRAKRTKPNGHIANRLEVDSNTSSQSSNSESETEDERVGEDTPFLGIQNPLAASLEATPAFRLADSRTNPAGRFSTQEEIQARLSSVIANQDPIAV
Chain of Neurogenic locus notch homolog protein 3 (Homo sapiens) (Q9UM47 whole entry, looked up): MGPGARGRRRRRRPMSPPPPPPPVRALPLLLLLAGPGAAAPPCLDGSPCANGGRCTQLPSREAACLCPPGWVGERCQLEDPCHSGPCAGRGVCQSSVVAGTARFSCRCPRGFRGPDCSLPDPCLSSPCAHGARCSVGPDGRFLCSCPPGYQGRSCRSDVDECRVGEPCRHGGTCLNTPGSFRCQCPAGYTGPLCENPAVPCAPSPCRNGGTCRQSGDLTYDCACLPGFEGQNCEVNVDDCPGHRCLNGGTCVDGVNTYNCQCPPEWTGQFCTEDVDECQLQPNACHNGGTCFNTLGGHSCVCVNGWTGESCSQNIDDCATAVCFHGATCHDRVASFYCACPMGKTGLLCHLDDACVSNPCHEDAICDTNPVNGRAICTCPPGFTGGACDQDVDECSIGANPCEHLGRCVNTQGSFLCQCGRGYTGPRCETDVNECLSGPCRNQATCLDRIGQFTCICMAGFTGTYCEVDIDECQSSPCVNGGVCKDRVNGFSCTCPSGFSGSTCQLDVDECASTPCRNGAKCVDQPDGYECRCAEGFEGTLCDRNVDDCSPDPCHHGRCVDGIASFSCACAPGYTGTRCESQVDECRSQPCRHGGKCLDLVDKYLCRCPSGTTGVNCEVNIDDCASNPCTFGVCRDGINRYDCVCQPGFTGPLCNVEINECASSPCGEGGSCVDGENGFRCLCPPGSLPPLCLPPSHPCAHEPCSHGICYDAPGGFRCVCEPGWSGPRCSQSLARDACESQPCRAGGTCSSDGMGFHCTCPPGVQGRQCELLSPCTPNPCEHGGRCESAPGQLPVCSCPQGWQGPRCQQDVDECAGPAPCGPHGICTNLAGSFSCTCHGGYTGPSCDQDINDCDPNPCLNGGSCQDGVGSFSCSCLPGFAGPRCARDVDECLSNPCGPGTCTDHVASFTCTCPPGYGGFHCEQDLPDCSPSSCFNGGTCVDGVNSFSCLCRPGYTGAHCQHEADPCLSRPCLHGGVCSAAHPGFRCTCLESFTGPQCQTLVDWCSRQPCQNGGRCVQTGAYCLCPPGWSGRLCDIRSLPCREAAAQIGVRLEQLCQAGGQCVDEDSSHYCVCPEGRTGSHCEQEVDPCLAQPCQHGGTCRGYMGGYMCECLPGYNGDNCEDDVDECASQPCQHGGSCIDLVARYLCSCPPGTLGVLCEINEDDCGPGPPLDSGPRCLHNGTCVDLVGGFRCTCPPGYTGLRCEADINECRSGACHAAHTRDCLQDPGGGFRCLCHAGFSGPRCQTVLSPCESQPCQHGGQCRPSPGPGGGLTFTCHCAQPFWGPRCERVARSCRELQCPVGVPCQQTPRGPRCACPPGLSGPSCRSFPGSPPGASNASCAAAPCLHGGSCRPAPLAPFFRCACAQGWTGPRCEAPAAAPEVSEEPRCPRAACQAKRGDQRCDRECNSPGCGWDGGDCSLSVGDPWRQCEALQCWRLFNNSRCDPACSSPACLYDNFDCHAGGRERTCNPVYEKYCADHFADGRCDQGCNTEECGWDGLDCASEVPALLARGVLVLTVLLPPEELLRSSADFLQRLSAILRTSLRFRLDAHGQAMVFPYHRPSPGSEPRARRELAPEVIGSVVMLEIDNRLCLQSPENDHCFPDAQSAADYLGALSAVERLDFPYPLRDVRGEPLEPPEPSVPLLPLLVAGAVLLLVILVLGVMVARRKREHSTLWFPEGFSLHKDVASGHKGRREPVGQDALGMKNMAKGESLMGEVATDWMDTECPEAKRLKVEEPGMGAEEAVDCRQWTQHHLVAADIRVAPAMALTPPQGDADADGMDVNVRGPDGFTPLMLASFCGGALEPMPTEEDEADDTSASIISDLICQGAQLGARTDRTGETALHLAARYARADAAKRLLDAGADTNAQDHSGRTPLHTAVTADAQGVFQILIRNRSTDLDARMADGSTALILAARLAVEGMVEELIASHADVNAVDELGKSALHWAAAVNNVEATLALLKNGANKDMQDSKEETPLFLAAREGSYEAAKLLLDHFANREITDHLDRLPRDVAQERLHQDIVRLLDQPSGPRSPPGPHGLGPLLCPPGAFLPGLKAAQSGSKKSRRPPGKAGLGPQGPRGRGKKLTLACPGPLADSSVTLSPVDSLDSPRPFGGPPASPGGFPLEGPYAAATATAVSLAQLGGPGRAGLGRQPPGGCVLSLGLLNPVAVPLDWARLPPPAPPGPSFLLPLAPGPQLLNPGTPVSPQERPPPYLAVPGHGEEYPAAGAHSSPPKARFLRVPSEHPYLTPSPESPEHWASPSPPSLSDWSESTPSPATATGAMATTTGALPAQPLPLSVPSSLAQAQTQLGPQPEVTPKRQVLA
Chain of Torsin-1A-interacting protein 2 (Homo sapiens) (Q8NFQ8 whole entry, looked up): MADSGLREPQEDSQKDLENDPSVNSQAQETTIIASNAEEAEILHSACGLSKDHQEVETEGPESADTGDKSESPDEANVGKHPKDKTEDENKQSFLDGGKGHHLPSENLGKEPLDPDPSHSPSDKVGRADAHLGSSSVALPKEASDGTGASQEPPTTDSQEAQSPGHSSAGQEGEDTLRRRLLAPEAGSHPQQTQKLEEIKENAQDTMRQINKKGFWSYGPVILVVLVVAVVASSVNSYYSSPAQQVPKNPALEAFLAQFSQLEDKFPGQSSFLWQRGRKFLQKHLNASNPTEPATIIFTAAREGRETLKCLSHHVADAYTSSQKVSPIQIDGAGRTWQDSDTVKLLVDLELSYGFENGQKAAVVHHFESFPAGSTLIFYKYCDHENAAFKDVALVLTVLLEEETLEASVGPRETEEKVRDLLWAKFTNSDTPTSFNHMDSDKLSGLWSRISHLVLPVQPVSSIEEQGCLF

Regarding `CC=CC(O)C1C=CC2C(=O)N(c3ccccc3)C(=O)C2N1Nc1ccccc1F` (stereo not given), the composite z-score in assay [1] turned out to be 0.968; in [2] it was 0.0233; in [3], 0.384; in [4], 0.547; in [5], 0.264; in [6] it was 0.82. For the same compound, the composite z-score in assay [7] came out at 1.36; in assay [9] it was 1.07; in [10] it was 0.0001; in assay [11], 0.841; in assay [15], 3.08; in [17], 0.535. The composite z-score is -0.592 in [18], -0.411 in [19] and 0.312 in [20]. The z-score was 0.584 (inactive) in assay [8]; -0.0071 (inactive) in assay [12]; 1.4 (inactive) in assay [13]; 0.741 (inactive) in assay [14]; -0.463 (inactive) in assay [16].
`O=C1C2C=CC(C(O)c3ccc(Br)cc3)N(Nc3ccccc3F)C2C(=O)N1c1ccccc1` (stereo not given): the composite z-score in [1] was -0.436; in assay [2], 0.536; in [3], 0.0181; in assay [4], 0.178; in assay [5], 0.776; in assay [6], 1.11. Besides, the composite z-score in assay [7] was 1.06; in assay [9], 0.68; in assay [10] it was -0.0346; in assay [11], 0.566; in assay [15] it was 2.97; in [17], -0.103. Also, the composite z-score in assay [18] is -0.231; in assay [19], 0.626; in [20] it was -0.112. For the same compound, the z-score in assay [8] is -1.55 (inactive); in [12] it was -1.16 (inactive); in assay [13], -0.435 (inactive); in assay [14], -1.26 (inactive); in [16] it was 0.569 (inactive).
With `COC(=O)c1ccc([C@H](NC(=O)c2ccco2)[C@]2(C)C[C@H]2C2CCCCC2)cc1`, the composite z-score in assay [1] was 0.685; in assay [2], -0.462; in assay [3] it was -0.0301; in [4], -0.11; in [5], 0.329; in assay [6] it was 1.12. Moreover, the composite z-score in assay [7] was -0.808; in [9], 0.488; in assay [10], 2.5; in assay [11], -1.67; in [15], 1.45; in [17] it was -0.0986. Moreover, the composite z-score in assay [18] was -0.586; in [19], -0.436; in [20], -0.192. Moreover, the z-score in [8] is -0.622 (inactive); in [12], 0.0339 (inactive); in assay [13], 0.17 (inactive); in [14], 0.605 (inactive); in assay [16], -1.49 (inactive).
Take `C=CCN1Cc2ccccc2[C@H]2OC(c3ccc(OCCCO)cc3)=N[C@@]2(CC=C)C1=O`: the composite z-score in assay [1] is 0.451; in [2], 0.169; in assay [3] it was 0.0188; in assay [4] it was -0.177; in [5], 1.12; in [6] it was 1.44. Also, the composite z-score in assay [7] is 1.42; in assay [9] it was 0.633; in assay [10], 0.0401; in assay [11] it was 1.53; in [15] it was 3.21; in assay [17] it was 0.185. Further, the composite z-score in [18] came out at 1.55; in assay [19], 0.979; in assay [20], 0.168. The z-score is -2.18 (inactive) in assay [8]; -3.05 (inactive) in assay [12]; -7.01 (inactive) in assay [13]; -0.397 (inactive) in assay [14]; 0.763 (inactive) in assay [16].
Turning to `COCCOC(=O)N1C(=O)[C@@]2(c3cc(C#CCCO)ccc31)[C@H](C(=O)Nc1nc3ccccc3s1)[C@H]1C(=O)O[C@H](c3ccccc3)[C@H](c3ccccc3)N1[C@@H]2c1ccccc1OCCO`, the composite z-score in assay [1] is -0.224; in assay [2], 0.53; in assay [3], 0.0293; in assay [4] it was 0.802; in assay [5], 1.29; in assay [6], 0.95. Further, the composite z-score in assay [7] was 1.32; in assay [9] it was 0.745; in [10], 0.153; in assay [11], 1.54; in assay [15], 2.81; in [17] it was -0.116. The composite z-score in assay [18] is 0.6; in assay [19], 1.09; in assay [20], -0.0828. For the same compound, the z-score was 1.23 (inactive) in assay [8]; 2.53 (inactive) in [12]; 1.7 (inactive) in assay [13]; 3.64 (inactive) in assay [14]; -0.0236 (inactive) in assay [16].
